# Data as given in PubChem BioAssay (Tox21).
# A number with no mark means an inactive call. A call without a number means that no potency is given here. The source made the active and inactive calls. Calls come from the whole dose curve; as a rule, active = well fitted activation curve with a large enough effect in the repeat runs; inconclusive = weak or mixed curves; inactive = flat fitted curve, though single readings scatter.
# Target: KiSS-1 receptor (Homo sapiens) (UniProt Q969F8)
# Experiment: Human kisspeptin (KISS1R) small molecule agonists, calcium flux assay in KISS1R-HEK293 cells (AID 1920064)
# Conditions: KISS1R-HEK293, calcium flux fluorescence, agonist; series mostly up to 76.8 µM
# Source text: National Center for Advancing Translational Sciences [NCATS]
# Division of Preclinical Innovation [DPI]
# U.S. Environmental Protection Agency [EPA]
# National Institutes of Environmental Health Sciences [NIEHS]
# National Toxicology Program [NTP]
# U.S. Food and Drug Administration [FDA]
# Kisspeptin and its receptor KISS1R play key roles in mammalian reproduction due to their involvement in the onset of puberty and control of the hypothalamic-pituitary-gonadal axis such as regulates GnRH release from the hypothalamus. The kisspeptin/KISS1R system also plays a direct role in peripheral organs (including the ovary, testis, uterus, and placenta) and is implicated in reproductive diseases such as miscarriage and polycystic ovary syndrome (PCOS). Abnormal KISS1R activity is associated with abnormal puberty, infertility, endometriosis, and hormone-dependent tumors. The KISS1 receptor (KISS1R, also called GPR54), a G-protein-coupled receptor (GPCR), acts (through phospholipase C) to increase intracellular inositol trisphosphate and then release intracellular calcium stores. Cell-based KISS1R-HEK293 assay is using HEK293 cells that have been genetically engineered to express the human KISS1R, which activity can be measured by calcium signaling. A compound/drug can activate (agonist) KISS1R that can be monitored by levels of intracellular calcium.
# KISS1R-HEK293 cells developed by Codex Corp contain human KISS1R gene, which was stably integrated into HEK 293 cells. The compound activation can be detected by fluorescence intensity via calcium flux assay. This cell line has been used to screen the Tox21 10K compound library to identify agonists of KISS1R.
# KISS1R-Hek293 cells were dispensed at 1500 cells/4uL/well in 1536-well black wall/clear bottom plates using a multidrop dispenser. After the assay plates were incubated at a 37 C/5% CO2 incubator for 18 hours, 4 microL of Calcium Dye Solution was added to each well. The plates were incubated at 37 C for 1 hour. And then 23 nL of compounds dissolved in DMSO, positive controls, or DMSO only was transferred to the assay plate by a pin tool station. The fluorescence intensity in the plates was measured using FDSS 7000EX kinetic plate reader with a filter set of Ex/Em=480/540 for 3 min at 1 sec intervals. Each test compound was measured at 15 concentrations and in triplicates.
# Sequence of KiSS-1 receptor (Homo sapiens) (Q969F8 whole entry, looked up): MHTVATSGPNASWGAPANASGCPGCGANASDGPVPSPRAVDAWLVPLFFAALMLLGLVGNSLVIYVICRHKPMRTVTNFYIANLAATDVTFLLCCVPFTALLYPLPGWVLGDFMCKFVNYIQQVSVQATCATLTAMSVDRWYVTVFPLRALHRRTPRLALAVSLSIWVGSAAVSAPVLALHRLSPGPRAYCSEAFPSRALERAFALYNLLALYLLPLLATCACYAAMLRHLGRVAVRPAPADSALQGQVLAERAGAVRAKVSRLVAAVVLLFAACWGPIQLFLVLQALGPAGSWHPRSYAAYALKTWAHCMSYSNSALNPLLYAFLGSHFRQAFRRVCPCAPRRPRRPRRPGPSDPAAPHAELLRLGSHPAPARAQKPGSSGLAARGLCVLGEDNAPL
Structure (SMILES),Potency,activation
CC(=O)SCC(CC(=O)c1ccc(C)cc1)C(=O)O (stereo not given),inactive,–
N[C@@H](C(=O)N[C@@H]1C(=O)N2C(C(=O)O)=C(Cl)CS[C@H]12)c1ccccc1,–,-2.2% [at 6.97 µM]
Nc1c[n+](N2CCOCC2)no1,inactive,–
CC(CSC(=O)c1ccccc1)C(=O)N1C[C@@H](Sc2ccccc2)C[C@H]1C(=O)O (stereo not given in full),–,-0.676% [at 15.8 µM]
CC(C)CCOC(=O)c1ccc(N(C)C)cc1,inactive,–
CC(Cc1ccc(O)c(O)c1)C(C)Cc1ccc(O)c(O)c1 (stereo not given),inactive,–
CC(=O)CCc1ccc(OC(C)=O)cc1,inactive,–
C#Cc1cccc(Nc2ncnc3cc(OCCOC)c(OCCOC)cc23)c1,inactive,–
C=CC(C)=CCC=C(C)C,inactive,–
CN1CCC(=C2c3ccccc3Sc3ccccc32)CC1,inactive,–
O=C(Nc1ccc2c(c1)Cc1ccccc1-2)C(F)(F)F,inactive,–
CCCC/C=C/CCCCO,inactive,–
CCCCCCCCCCCCCCCCCC[N+](C)(C)Cc1ccccc1,inactive,–
O=[N+]([O-])c1cccc(C(F)(F)F)c1,inactive,–
CCCCOC(=O)c1ccccc1,inactive,–
CSc1ccc(Oc2ccc(S(N)(=O)=O)cc2CN(C)C)cc1C,inactive,–
COC(=O)C1=C(C)NC(C)=C(C(=O)OC(C)C)C1c1cccc2nonc12 (stereo not given),inactive,–
BrCc1cccc(Oc2ccccc2)c1,inactive,–
O=C(/C=C/c1ccc(O)c(O)c1)O[C@@H]1C[C@@](OC(=O)/C=C/c2ccc(O)c(O)c2)(C(=O)O)C[C@@H](O)[C@@H]1O,inactive,–
CN1CCN(CCCN2c3ccccc3Sc3ccc(S(=O)(=O)N(C)C)cc32)CC1,inactive,–

Structure (SMILES),Potency,activation
COc1ccc(-c2ccc3cc(C(=O)O)ccc3c2)cc1C12CC3CC(CC(C3)C1)C2,inactive,–
[O-][n+]1ccccc1SSc1cccc[n+]1[O-],–,1.71% [at 15.8 µM]
CCCC(=O)O[C@]1(C(=O)CCl)[C@@H](C)C[C@H]2[C@@H]3CCC4=CC(=O)C=C[C@]4(C)[C@@]3(F)C(=O)C[C@@]21C,inactive,–
Nc1cc(N)cc(C(=O)O)c1,inactive,–
NCc1ccccc1,inactive,–
CC1CCCC1,inactive,–
NC(=O)N(O)[C@@H]1COc2cc(OCc3ccccc3)ccc21,inactive,–
CCCCOCC(C)OCC(C)O (stereo not given),inactive,–
O=C(/C=C/c1ccccc1)NCCO,inactive,–
Oc1ccc(Cl)cc1C1CCCC1,inactive,–
COc1ccc(CCO)cc1,inactive,–
COc1cc(C(C)C)c2c(c1)S(=O)(=O)N(COc1cc(=O)n3cccc(OCCN4CCCCC4)c3n1)C2=O,–,-3.13% [at 15.8 µM]
CCCCN1C(=O)[C@@H]([C@H](O)C2CCCCC2)NC(=O)C12CCN(Cc1ccc(Oc3ccc(C(=O)O)cc3)cc1)CC2,inactive,–
O=C1c2ccccc2C(=O)c2c(Cl)cccc21,inactive,–
Oc1cc2c(cc1O)[C@H]1c3ccc(O)c(O)c3OC[C@@]1(O)C2,inactive,–
C=C1CC[C@H]2C[C@@H]1C2(C)C,inactive,–
Cc1ccc(O)c([C@H](CCN(C(C)C)C(C)C)c2ccccc2)c1,inactive,–
COc1ccccc1OCCNCC(O)COc1cccc2[nH]c3ccccc3c12 (stereo not given),inactive,–
CC(C)NCC(O)COc1ccc(CCOCC2CC2)cc1 (stereo not given),inactive,–
Cc1ncc([C@@H](CCCCCCc2ccc3c(n2)NCCC3)CC(=O)O)cn1,inactive,–
